# How the values were obtained:
# Assay in all cases: pooled miR-30 sensor sort-seq; sequence = guide strand
# Settings in all cases: shRNA
# [1] = molecular target: GALT
# [2] = molecular target: GALNTL4
# [3] = molecular target: GALNT9
# [4] = molecular target: GH2
# [5] = molecular target: GIP
# [6] = molecular target: GKN2
# [7] = molecular target: GKN1
# [8] = molecular target: GJB7
# [9] = molecular target: GLA
# Further: reference of the scale not given here.
sequence,measurement,setting,value
TACTAACCAGTGCTCACTGGTT,sensor-assay potency score (higher = more potent),[1],-0.859
TGGATCTGCTGACTGCTCGTGT,sensor-assay potency score (higher = more potent),[2],-0.605
TAGTAGTCAATGTCGTTGTTGT,sensor-assay potency score (higher = more potent),[3],0.0429
AAGGGGACCAGTACTAACCAGT,sensor-assay potency score (higher = more potent),[1],-0.813
TAGATCATCACGCTCAGCAGGG,sensor-assay potency score (higher = more potent),[1],-0.0859
AAGAGCTTCTTCATGATGGAGG,sensor-assay potency score (higher = more potent),[1],-0.296
TAGCAGGGGCTCTCCATGCTGA,sensor-assay potency score (higher = more potent),[1],-0.945
TCGGTTGTCATCATCATCCACG,sensor-assay potency score (higher = more potent),[2],-0.664
TATGCCAGCTGGTACAGGCGAC,sensor-assay potency score (higher = more potent),[4],-1.2
TAAACTCCTGATAGGTGTCATA,sensor-assay potency score (higher = more potent),[4],-1.52
TTGGTGAATCTTGTCCATGGCA,sensor-assay potency score (higher = more potent),[5],-0.501
TTTGTCTGATCCAGCAAGCAGG,sensor-assay potency score (higher = more potent),[5],-1.07
TTAATTTGACTTTTGAGTGTAA,sensor-assay potency score (higher = more potent),[6],0.33
ATCCATAGTACACTGGTCGTGT,sensor-assay potency score (higher = more potent),[7],0.399
TACACTGGTCGTGTAGCACGTT,sensor-assay potency score (higher = more potent),[7],-0.157
TAGAAGAGCATGATCCTGCATG,sensor-assay potency score (higher = more potent),[6],-0.328
TGATATTATAGTTAGCTAGGGC,sensor-assay potency score (higher = more potent),[7],-0.211
TAGAGTTTCTTTCTGTGCCTTT,sensor-assay potency score (higher = more potent),[8],0.0219
TTTATCATAGCTACAGCCCAGG,sensor-assay potency score (higher = more potent),[9],-0.597
TATTCTAAAACAACTAATGTTA,sensor-assay potency score (higher = more potent),[8],-0.542
TATTTTTGGAGACAGCACTTAA,sensor-assay potency score (higher = more potent),[8],-0.911
TATACTAGTAAATTATAGGCGA,sensor-assay potency score (higher = more potent),[8],-0.424
TTTATAGTCAAAAATTGTGGTA,sensor-assay potency score (higher = more potent),[6],-0.623
ATTGTTGACACTCACTGACTGC,sensor-assay potency score (higher = more potent),[7],-0.392
TAGTCACTGATGAAAGTCCCTT,sensor-assay potency score (higher = more potent),[5],-0.346
TTATAGTCAAAAATTGTGGTAG,sensor-assay potency score (higher = more potent),[6],0.587
TGTCACAGTAACAACCATCAAA,sensor-assay potency score (higher = more potent),[9],-0.951
TTCTTTTGAAAGAGTCTGGTTG,sensor-assay potency score (higher = more potent),[7],0.101
TGGTAGAAGAGCATGATCCTGC,sensor-assay potency score (higher = more potent),[6],-0.134
ATACTCTTTATACTTTTCCAGG,sensor-assay potency score (higher = more potent),[9],-1.52
TGGTCGTGTAGCACGTTCCTGA,sensor-assay potency score (higher = more potent),[7],-0.625
TATTTTCTGACTGAATCTCAAA,sensor-assay potency score (higher = more potent),[6],-1.16
TTACAGTATAGTACATAGTGAA,sensor-assay potency score (higher = more potent),[8],-0.477
TTGTGAACTTCATCTTGTCTTC,sensor-assay potency score (higher = more potent),[7],-0.21
TTCATTGTTGACACTCACTGAC,sensor-assay potency score (higher = more potent),[7],0.268
AACATCAACAATTCTCTCCTGG,sensor-assay potency score (higher = more potent),[9],0.959

# From the OligoGym collection
